DT40 TDP1 no CPT: qHTS for Inhibitors of human tyrosyl-DNA phosphodiesterase 1 (TDP1): qHTS in cells in absence of CPT; DT40 Tdp1-/- hTDP1 cells, no CPT, ATP luminescence, 48 h; Potency, µM (titrated, usually from 46.2 µM), inactives show at the highest dose activity change, negative = growth inhibition, most hits filed as inhibitors; actives 15% (n = 420,000); AID 686978, 2013; further: nearly all actives have a fitted effect of over 55% in size
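DT40 Tdp1-/-;hTDP1 cells, no CPT (DMSO vehicle only), 400 cells/well; compounds pin-transferred; ≥48 hr, 37 °C; CellTiter-Glo 30 min RT dark, luminescence read.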
HT1080-NT tox: kills 2HG-producing HT-1080-NT fibrosarcoma cells | actives 1.6% (n = 360,000) | HT-1080-NT fibrosarcoma viability, CellTiter-Glo ATP luminescence, 48 h | Potency, µM (series often up to 46.1 µM), for the others: at the highest dose activity, negative = less viability, usual class: cytotoxic;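 further: NT is the 2HG producing partner of a matched IDH1 knockdown line; 0% = DMSO-treated cells and -100% = media-only wells without cells; nearly all actives have a fitted effect of over 55% in size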
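750 cells/well, RPMI + 5% FBS; 2 h settle, compound pin-transfer, 48 h at 37 degrees C. CellTiter-Glo 10 min RT, luminescence. Normalized to DMSO and media-only wells.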
DT40 TDP1 CPT: DT40-hTDP1 cell growth loss with CPT | AID 686979 | chicken DT40 Tdp1-/-;hTDP1 cells + 20 nM CPT, ATP luminescence, 48 h | Potency, µM (titrated, usually from 46.2 µM), without a hit: at the top dose activity change, negative = growth inhibition, hits mostly inhibitors | actives 12% (n = 420,000); further: nearly all actives have a fitted effect of over 55% in size
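Chicken DT40 Tdp1-/- cells complemented with human TDP1, 400 cells/well, exposed to compounds plus 20 nM camptothecin for at least 48 h at 37 C; viability read as ATP content by CellTiter-Glo luminescence.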
KB-V1 MDR tox: kills drug-selected multidrug resistant KB-V1 cells; KB-V1 MDR cells viability, CellTiter-Glo, 72 h; Potency, µM (top dose mostly 46.1 µM), hits mostly cytotoxic; actives 3.4% (n = 400,000); further: nearly all actives have a fitted effect of over 60% in size
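KB-V1, DMEM (no phenol red) + 10% FBS; cpd pin-transferred, titration series; 72 h, 37 degrees C; CellTiter-Glo, luminescence. Data normalized, curve-fit.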
HT1080 IDH1KD tx: HT-1080 IDH1 knockdown cell toxicity (counter line). AID 686971. actives 2% (n = 360,000). HT-1080 IDH1 knockdown viability, ATP luminescence, 48 h. Potency, µM (titrated, usually from 46.1 µM), for inactives: at the top dose activity, negative = toxicity, actives largely listed as cytotoxic;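 further: 0% = DMSO wells and -100% = cell-free medium wells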
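Assay cells: HT-1080 with IDH1 knockdown, 750 per well, RPMI/5% FBS. Exposure: 48 h at 37 °C following 2 h pre-incubation. Read: CellTiter-Glo luminescence; fitted concentration-response, curve class assigned.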
KB-3-1 tox: KB-3-1 parental cell cytotoxicity; KB-3-1 viability, CellTiter-Glo ATP luminescence, 72 h; Potency, µM (series often up to 46.1 µM), hits mostly cytotoxic; actives 1.4% (n = 400,000); AID 1347075; further: nearly all actives have a fitted effect of over 60% in size
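Cytotoxicity in the drug-sensitive parental line KB-3-1 was scored as loss of CellTiter-Glo luminescence following 72 h incubation with compound. Values come from curve fitting of normalized concentration-response data.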
An asterisk follows results filed as active; [ ] = remark or other dose. A selection: hits, their analogues and other compounds. The true share with any hit is near 19%. The call rests on the fitted dose curve; in most records, active means well fitted curve in the direction sought with a large enough effect; inconclusive means small, poorly fitted or top-dose-only effect, or another doubt; inactive means no such curve, though single readings can be large; an effect the other way counts as inactive or inconclusive. Unless noted, on the % scale 0 is the no-effect control and ±100 the full control effect; potency means the concentration at half of the fitted maximal effect.

For CCOc1ccccc1N(CC(=O)NC1CCCCC1)S(=O)(=O)c1ccc(C)cc1 the results were DT40 TDP1 no CPT 21µM*, HT1080-NT tox -8%, DT40 TDP1 CPT inconclusive, KB-V1 MDR tox inactive, HT1080 IDH1KD tx -11% and KB-3-1 tox inactive.
O=C(Nc1ccc(Cl)cc1C(=O)NCc1cccnc1)c1ccc(Cl)cc1Cl was read as DT40 TDP1 no CPT 18µM*, HT1080-NT tox inconclusive, DT40 TDP1 CPT inconclusive, KB-V1 MDR tox inconclusive, HT1080 IDH1KD tx inconclusive and KB-3-1 tox 21µM*.
Screening Clc1ccc(-c2nc(N3CCOCC3)nc3ccccc23)cc1 returned DT40 TDP1 no CPT inconclusive, HT1080-NT tox 6%, DT40 TDP1 CPT inconclusive, KB-V1 MDR tox inactive, HT1080 IDH1KD tx 26% and KB-3-1 tox inactive.
`CC(C)Cn1c(=O)c(C(=O)N/N=C/c2cccc(F)c2)c(O)c2ccccc21` gave DT40 TDP1 no CPT 0.33µM*, HT1080-NT tox -9%, DT40 TDP1 CPT 2.9µM*, KB-V1 MDR tox 2.9µM*, HT1080 IDH1KD tx -12% and KB-3-1 tox 12µM*.
`CCc1ccccc1Nc1nc2ccccc2c2nncn12` gave DT40 TDP1 no CPT inconclusive, DT40 TDP1 CPT inconclusive, KB-V1 MDR tox inactive and KB-3-1 tox inactive.
Screening Cc1ccc(-c2nnc(N3CCN(C(=O)COc4cccc(C)c4)CC3)c3ccccc23)cc1 returned DT40 TDP1 no CPT inconclusive, HT1080-NT tox -1%, DT40 TDP1 CPT inconclusive, KB-V1 MDR tox inconclusive, HT1080 IDH1KD tx -20% and KB-3-1 tox inconclusive.
For COC(=O)c1c(NC(=O)CSc2ncnc3ccccc23)sc(C)c1C the results were DT40 TDP1 no CPT 23µM*, HT1080-NT tox -10%, DT40 TDP1 CPT 18µM*, KB-V1 MDR tox inactive, HT1080 IDH1KD tx -10% and KB-3-1 tox inactive.
`NC(=O)c1ccc(NC(=O)Cc2cccs2)cc1` gave DT40 TDP1 no CPT -3%, HT1080-NT tox 5%, DT40 TDP1 CPT -13%, KB-V1 MDR tox inconclusive, HT1080 IDH1KD tx 13% and KB-3-1 tox inactive.
For ClC(Cl)(Cl)c1nc(N/N=C/c2ccncc2)c2ccccc2n1 the results were DT40 TDP1 no CPT inconclusive, HT1080-NT tox -3%, DT40 TDP1 CPT -18%, KB-V1 MDR tox inactive, HT1080 IDH1KD tx 0% and KB-3-1 tox inactive.
`COc1ccccc1N1CCN(c2nc3ccc(C(=O)c4ccccc4)cc3n3c(C)nnc23)CC1` gave DT40 TDP1 no CPT 0%, DT40 TDP1 CPT -3%, KB-V1 MDR tox inactive and KB-3-1 tox inactive.
Clc1ccc(Cn2ncc3c(N4CCCC4)ncnc32)cc1 was read as DT40 TDP1 no CPT inconclusive, HT1080-NT tox -6%, DT40 TDP1 CPT -13%, KB-V1 MDR tox inactive, HT1080 IDH1KD tx -1%[9.24 µM] and KB-3-1 tox inactive.
`O=C1c2cccc(OCC(=O)N3CCCc4ccccc43)c2CCN1Cc1ccc(Br)cc1` gave DT40 TDP1 no CPT 18µM*, HT1080-NT tox -27%, DT40 TDP1 CPT 18µM*, KB-V1 MDR tox 18µM*, HT1080 IDH1KD tx inconclusive and KB-3-1 tox 18µM*.
Cc1cccn2c(=O)c(/C=C(\C#N)C(=O)NC3CCS(=O)(=O)C3)c(Oc3ccccc3Cl)nc12 (configuration not stated) was read as DT40 TDP1 no CPT 21µM*, HT1080-NT tox inconclusive, DT40 TDP1 CPT inconclusive, KB-V1 MDR tox inactive, HT1080 IDH1KD tx inconclusive and KB-3-1 tox inactive.
`CCOC(=O)c1c(C)oc2nc(C)nc(NCC3CCN(Cc4ccccc4C)CC3)c12` gave DT40 TDP1 no CPT -2%, DT40 TDP1 CPT -11%, KB-V1 MDR tox inactive and KB-3-1 tox inactive.
`CCOc1ccc(/C=C/C(=O)Nc2cccc(C(C)=O)c2)cc1` gave DT40 TDP1 no CPT 0.58µM*, HT1080-NT tox 7%, DT40 TDP1 CPT -85%, KB-V1 MDR tox inconclusive, HT1080 IDH1KD tx 1% and KB-3-1 tox inactive.
Screening Cc1cccc(CNC(=O)c2cnn(-c3ncc(C)c(-c4ccc(F)cc4)n3)c2C)n1 returned DT40 TDP1 no CPT -25% and DT40 TDP1 CPT -2%[9.04 µM].
CCc1ccc(C(=O)c2cn(CC(=O)Nc3cc(OC)ccc3OC)c3ccc(C)cc3c2=O)cc1 was read as DT40 TDP1 no CPT -17%, DT40 TDP1 CPT -29%, KB-V1 MDR tox inactive and KB-3-1 tox inconclusive.
`Cc1cccc(-n2ncc3c(Nc4ccc(C)c(Cl)c4)ncnc32)c1` gave DT40 TDP1 no CPT 18µM*, DT40 TDP1 CPT 18µM*, KB-V1 MDR tox inactive and KB-3-1 tox inactive.
CCOc1ccc(-c2nc(SCC(=O)NCCOC)c(-c3ccc(OC)c(OC)c3)[nH]2)cc1 was read as DT40 TDP1 no CPT inconclusive, DT40 TDP1 CPT -25%, KB-V1 MDR tox inactive and KB-3-1 tox inactive.
`CCOC(=O)c1[nH]c(C)c(C(=O)OCC(=O)NC(C)c2ccc(F)cc2)c1C` (configuration not stated) gave DT40 TDP1 no CPT 1.2µM*, HT1080-NT tox 3.7µM*, DT40 TDP1 CPT 1.6µM*, KB-V1 MDR tox inactive, HT1080 IDH1KD tx 3.7µM* and KB-3-1 tox 1.8µM*.
`Cc1ccc(CN=Cc2[nH]c3ccc(Br)c(Cl)c3c2O)cc1` gave DT40 TDP1 no CPT 21µM*, HT1080-NT tox -24%, DT40 TDP1 CPT inconclusive, KB-V1 MDR tox inactive, HT1080 IDH1KD tx 18µM* and KB-3-1 tox inactive.
`Cc1noc(/C=C/c2ccco2)c1S(=O)(=O)N1CCC(C(=O)Nc2ccc(F)c(Cl)c2)CC1` gave DT40 TDP1 no CPT 4.6µM* and DT40 TDP1 CPT 5.2µM*.
`Cn1c(SCC(=O)NCC2CCCO2)ncc(C(=O)Nc2ccc(Cl)cc2)c1=O` (configuration not stated) gave DT40 TDP1 no CPT 9.2µM*, HT1080-NT tox -1%, DT40 TDP1 CPT 7.3µM*, KB-V1 MDR tox inactive, HT1080 IDH1KD tx 3% and KB-3-1 tox inconclusive.
Screening C=CCOC1COC2C(OCC=C)COC12 (configuration not stated) returned DT40 TDP1 no CPT -15%, HT1080-NT tox 8%, DT40 TDP1 CPT 14%, KB-V1 MDR tox inactive, HT1080 IDH1KD tx 9% and KB-3-1 tox inactive.
